In PubChem BioAssay (EPA / NIEHS) one finds AC50 and outcome data, which are given here for 9 molecules.

For experiment [1], the target named is PGR (gene 5241) (UniProt P06401). The experiment in a line: TOX21_PR_BLA_Followup_Antagonist_ratio: Tox21 HEK293 Progesterone Receptor (PR) Antagonism Beta-lactamase Follow-Up Assay, Ratio (AID 2283934). A digest of the protocol:
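PR-UAS-bla HEK293T cells in medium with 2% charcoal-stripped FBS were treated with compounds plus 1 nM (final) promegestone (R5020) for 16 hr at 37C. LiveBLAzer B/G FRET substrate was then added for 2 h at room temperature; signal is cleaved/uncleaved substrate ratio versus DMSO.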

A short description of experiment [2]: TOX21_PR_BLA_Followup_Agonist_viability: Viability Assessment in the Tox21 HEK293 Progesterone Receptor (PR) Agonism Beta-lactamase Follow-Up Assay (AID 2283935).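 Note: signal loss means lower viability so actives are cytotoxic.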 A digest of the protocol: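 PR-UAS-bla HEK293T cells in 2% charcoal-stripped FBS medium, compound added after 6 hr plating, 16 hr at 37C/5% CO2. After bla FRET read, CellTiter-Glo added; luminescence read after 30 min at room temperature; signal loss marks cytotoxicity.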

The nature of experiment [3]: TOX21_PR_BLA_Followup_Antagonist_viability: Viability Assessment in the Tox21 HEK293 Progesterone Receptor (PR) Antagonism Beta-lactamase Follow-Up Assay (AID 2283936).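 Note: hits lower the luminescence signal meaning cytotoxicity.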 A digest of the protocol: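 PR-UAS-bla HEK293T cells (3,000/well, 2% charcoal-stripped FBS) given compound plus R5020 agonist, 16 h at 37C. CellTiter-Glo added after bla read, 30 min at room temperature; luminescence loss indicates cytotoxicity.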

Experiment [4] deals with PGR (gene 5241) (UniProt P06401). Put plainly: TOX21_PR_LUC_Followup_Antagonist: Tox21 HEK293 Progesterone Receptor (PR) Antagonism Luciferase Follow-Up Assay (AID 2283938).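 Note: curve fitted upward as signal gain over DMSO baseline despite antagonist label.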 The procedure, abridged:
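Luminescence from ONE-Glo was measured 30 min after reagent addition, following 16 h exposure of HEK293-PR-A-luc cells (3,000/well, plated 5 h earlier) to DMSO-dissolved compounds at 37C; DMSO served as baseline.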

Experiment [5] can be described thus: TOX21_PR_LUC_Followup_Antagonist_viability: Viability Assessment in the Tox21 HEK293 Progesterone Receptor (PR) Antagonism Luciferase Follow-Up Assay (AID 2283940). A digest of the protocol:
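HEK293-PR-A-luc cells, precultured 5 days in assay medium with 10% charcoal-stripped FBS, were seeded at 3,000 cells/well, treated with compounds in DMSO for 16 h at 37C, and viability was read as cellular ATP by CellTiter-Glo luminescence.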

Experiment [6] in a line: TOX21_PR_LUC_Followup_Agonist_viability: Viability Assessment in the Tox21 HEK293 Progesterone Receptor (PR) Agonism Luciferase Follow-Up Assay (AID 2283941).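 Note: loss of signal means cytotoxicity so actives lower viability.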 The procedure, abridged: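 HEK293-PR-A-luc cells, pre-cultured 5 days in 10% charcoal-stripped FBS, were seeded at 3,000 cells/well, rested 5 h at 37C, then given compound in DMSO for 16 h at 37C. Cellular ATP was read by CellTiter-Glo luminescence; signal loss indicates cytotoxicity.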

Experiment [7] is described as follows: CEETOX_H295R_PROG_noMTC: CeeTox H295R High-throughput Steroidogenesis Assay for Progesterone (PROG), maximum tolerated concentration (MTC) filtered results only (AID 2283920; active = hit-call score of the fitted dose curve at least 0.9, where 1 is the maximum; inactive = score below 0.9). To be noted: actives raise or lower the signal. The procedure, abridged: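 H295R human adrenal cells were prestimulated 48 h with 10 uM forskolin, then exposed 48 h to test chemical (0.1% DMSO final). Progesterone in medium was quantified by HPLC-MS/MS; bidirectional fitting versus DMSO, concentrations not MTC-filtered.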

Experiment [8] addresses PGR (gene 5241) (UniProt P06401). The experiment in a line: TOX21_PR_BLA_Followup_Agonist_ratio: Tox21 HEK293 Progesterone Receptor (PR) Agonism Beta-lactamase Follow-Up Assay, Ratio (AID 2283933). The procedure, abridged:
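PR-UAS-bla HEK293T cells (GAL4-UAS beta-lactamase reporter) in medium with 2% charcoal-stripped FBS received compounds after 6 hr at 37C, then incubated 16 hr. LiveBLAzer FRET substrate added, 2 hr room temperature; cleaved/uncleaved (ch2/ch1) ratio fitted upward versus DMSO.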

Experiment [9] has the same target. The experiment in a line: TOX21_PR_LUC_Followup_Agonist: Tox21 HEK293 Progesterone Receptor (PR) Agonism Luciferase Follow-Up Assay (AID 2283937; active = hit-call score of the fitted dose curve at least 0.9, where 1 is the maximum; inactive = score below 0.9). A digest of the protocol:
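HEK293-PR-A-luc cells, pre-cultured 5 days in medium with 10% charcoal-stripped FBS, were seeded at 3,000 cells/well, rested 5 h at 37C, then exposed to compounds 16 h at 37C; luciferase read by ONE-Glo luminescence after 30 min.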

Records with an inconclusive call do not appear. The source made the active and inactive calls. Rule for the calls, unless noted: active = hit-call score of the fitted dose curve at least 0.9, where 1 is the maximum; inconclusive = response in the unintended direction; inactive = score below 0.9.

Chain of PGR (gene 5241) (P06401 whole entry, looked up, the tested form may be a part): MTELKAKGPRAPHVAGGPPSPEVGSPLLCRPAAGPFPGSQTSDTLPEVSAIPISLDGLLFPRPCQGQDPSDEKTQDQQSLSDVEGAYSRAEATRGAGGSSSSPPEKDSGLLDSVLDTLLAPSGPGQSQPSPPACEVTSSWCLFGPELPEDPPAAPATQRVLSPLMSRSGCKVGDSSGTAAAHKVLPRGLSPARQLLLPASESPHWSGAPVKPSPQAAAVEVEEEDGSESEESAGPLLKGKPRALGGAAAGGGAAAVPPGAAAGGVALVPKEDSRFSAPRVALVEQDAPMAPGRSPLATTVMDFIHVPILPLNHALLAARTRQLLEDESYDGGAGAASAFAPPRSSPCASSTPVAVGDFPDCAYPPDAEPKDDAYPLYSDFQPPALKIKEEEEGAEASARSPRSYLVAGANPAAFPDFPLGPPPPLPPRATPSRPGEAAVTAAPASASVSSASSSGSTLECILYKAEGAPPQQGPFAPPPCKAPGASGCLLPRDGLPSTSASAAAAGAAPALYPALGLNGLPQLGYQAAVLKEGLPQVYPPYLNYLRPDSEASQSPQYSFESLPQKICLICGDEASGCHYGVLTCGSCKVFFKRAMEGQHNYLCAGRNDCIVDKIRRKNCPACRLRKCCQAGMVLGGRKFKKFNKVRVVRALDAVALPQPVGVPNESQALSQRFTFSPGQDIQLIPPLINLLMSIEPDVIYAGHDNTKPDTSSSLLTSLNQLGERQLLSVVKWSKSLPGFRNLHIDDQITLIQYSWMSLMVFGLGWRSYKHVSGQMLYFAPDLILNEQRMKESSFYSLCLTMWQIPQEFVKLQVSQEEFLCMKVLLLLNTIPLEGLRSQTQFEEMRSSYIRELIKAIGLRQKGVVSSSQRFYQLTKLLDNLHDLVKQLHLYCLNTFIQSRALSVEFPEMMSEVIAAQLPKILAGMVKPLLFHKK

In the case of `CC(C)(c1ccccc1)c1ccc(O)cc1`, the AC50 was 32.7 µM (active) with PGR (gene 5241) [1] and 35.3 µM (active) with PGR (gene 5241) [4]. The result in experiment [2], in experiment [3], in experiment [5] and in experiment [6] was inactive.
As to `Oc1c(Cl)c(Cl)c(Cl)c(Cl)c1Cl`, the result in experiment [7] was inactive.
Regarding `COc1ccc(O)c(C(C)(C)C)c1`, the call (in [2]; in [3]; with PGR (gene 5241) [4]; in experiment [5]; in experiment [6]) was inactive.
Consider `CC(C)(O)C(=O)Nc1ccc([N+](=O)[O-])c(C(F)(F)F)c1`, for which the result (in the experiment with PGR (gene 5241) [8]; in the experiment with PGR (gene 5241) [9]; in [5]; in experiment [6]) was inactive.
On to `CCC(=O)O[C@H]1CC[C@H]2[C@@H]3CCC4=CC(=O)CC[C@]4(C)[C@H]3CC[C@]12C`, for which the AC50 in the experiment with PGR (gene 5241) [8] was 12 µM (active); in the experiment with PGR (gene 5241) [9], 6.3 µM (active). Moreover, the outcome (in the experiment with PGR (gene 5241) [1]; in [2]; in experiment [3]; with PGR (gene 5241) [4]; in [5]; in [6]) was inactive.
For `ClC(Cl)=C(c1ccc(Cl)cc1)c1ccc(Cl)cc1`, the results for the AC50 with PGR (gene 5241) [1] and in the experiment with PGR (gene 5241) [4] were 24.9 µM (active) and 21.6 µM (active), respectively. In addition, the call in experiment [2], in [3], in experiment [5] and in [6] was inactive.
`C[C@]12CCC(=O)C=C1CC[C@@H]1[C@@H]2CC[C@]2(C)C(=O)CC[C@@H]12`: in the experiment with PGR (gene 5241) [1], the AC50 is 9.75 µM (active). The result (in experiment [2]; in experiment [3]; in the experiment with PGR (gene 5241) [4]; in experiment [5]; in experiment [6]) was inactive.
Take `ClC1=C(Cl)[C@]2(Cl)[C@@H]3[C@@H]4C[C@@H]([C@H]5O[C@@H]45)[C@@H]3[C@@]1(Cl)C2(Cl)Cl`: the results for the AC50 in the experiment with PGR (gene 5241) [1] and with PGR (gene 5241) [4] were 20.3 µM (active) and 18.2 µM (active), respectively. Moreover, the molecule was called inactive in experiment [2], in experiment [3] and in experiment [5].
As for `O=C(O)C(F)(F)C(F)(F)C(F)(F)C(F)(F)C(F)(F)C(F)(F)C(F)(F)C(F)(F)C(F)(F)F`, the call in [7] was inactive.
